From PubChem BioAssay (NCI) come the findings set out here.

Compounds without any hit were thinned out: in the full panel of roughly 83,000, 20% have a hit.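 Method: cells in 96-well plates; compound added at one concentration; 48 h incubation; percent growth measured; values under 10 scored active.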 Values without a mark were called inactive. Calls of active or inactive are those of the source.

Some test systems named below: HCT-15 colon; HT29 colon; SNB-75 CNS; SNB-19 CNS; U251 CNS; PC-3 prostate; SK-MEL-5 melanoma; UACC-62 melanoma; LOX IMVI melanoma; SK-MEL-28 melanoma; SK-MEL-2 melanoma; EKVX NSCLC; SN12C renal; UO-31 renal; TK-10 renal; CAKI-1 renal; A498 renal; MOLT-4 leukemia; ACHN renal; CCRF-CEM leukemia.
Common to all, as to assay: NCI-60 one-dose screen, 48 h (100 = growth as untreated, 0 = no growth, -100 = all killed)
Conditions in all cases: 10 µM unless noted

Turning to `C=C1C(=O)O[C@@H]2[C@H]3[C@H](COC(C)=O)[C@@H](OC(C)=O)C[C@H]3C(=C)[C@@H](O)C[C@@H]12`, the growth in the assay with HCT-15 colon is 91.5%; in the assay on HT29 colon, 89.6%; in the assay on SNB-75 CNS, 74.8%; with SNB-19 CNS, 93.7%; in the assay on U251 CNS, 89.9%; with PC-3 prostate it was 88.9%. In addition, the growth in the assay on SK-MEL-5 melanoma is 89.2%; with UACC-62 melanoma, 85%; in the assay with LOX IMVI melanoma, 93%; in the assay on SK-MEL-28 melanoma, 106%; in the assay on SK-MEL-2 melanoma, 88%; in the assay on EKVX NSCLC, 110%. The growth in the assay on SN12C renal was 92.9%; with UO-31 renal it was 87.9%; in the assay on TK-10 renal, 82.4%; in the assay with CAKI-1 renal, 87.8%; with A498 renal, 121%; in the assay with MOLT-4 leukemia, 89.8%.

As to `COc1ccc(/C=C(\C#N)c2cc3ccccc3[nH]2)cc1`, the growth is 14% with HCT-15 colon; 8.16% (active) in the assay with HT29 colon; 18.6% in the assay on SNB-75 CNS; 39.7% in the assay with SNB-19 CNS; 18.7% in the assay on U251 CNS; 51% with PC-3 prostate. In addition, the growth is 22.2% in the assay on SK-MEL-5 melanoma; 31.4% in the assay on UACC-62 melanoma; 30.3% in the assay on LOX IMVI melanoma; 49.5% with SK-MEL-28 melanoma; 26.2% in the assay on SK-MEL-2 melanoma; 45.3% in the assay on EKVX NSCLC. Further, the growth with SN12C renal is 42.2%; in the assay on UO-31 renal, 46.9%; in the assay with TK-10 renal, 53.6%; with ACHN renal, 56.5%; in the assay on CAKI-1 renal, 33.9%; in the assay with A498 renal it was 32.1%. Moreover, the growth with MOLT-4 leukemia was 24.4%.

`O=C(CCCOc1ccc(Br)cc1)Nc1ncc(Cc2ccc(F)cc2)s1`: the growth with HCT-15 colon is 38.6%; in the assay with HT29 colon, 49.1%; with SNB-75 CNS, 55%; in the assay on SNB-19 CNS, 76.5%; in the assay on U251 CNS, 80.4%; with PC-3 prostate, 72.9%. Further, the growth in the assay on SK-MEL-5 melanoma is 68.8%; in the assay on UACC-62 melanoma, 50.2%; with LOX IMVI melanoma it was 64.6%; in the assay with SK-MEL-28 melanoma, 76.8%; in the assay with SK-MEL-2 melanoma, 93.3%; with EKVX NSCLC, 77%. Besides, the growth with SN12C renal is 82.7%; in the assay with UO-31 renal, 62.6%; in the assay with TK-10 renal, 86.5%; in the assay with ACHN renal, 72.9%; with A498 renal, 76.7%; with CCRF-CEM leukemia, 64.4%. Besides, in the assay on MOLT-4 leukemia, the growth was 73.8%.

For the compound `COc1ccc2c(O)c(/C=C3\N=Nc4nc(C)ccc43)oc2c1CC1CCNCC1`, the growth is 93.3% in the assay with HCT-15 colon; 31.6% in the assay with HT29 colon; 25.2% in the assay on SNB-75 CNS; 57.5% with SNB-19 CNS; 21.4% with U251 CNS; 69.2% with PC-3 prostate. For the same compound, the growth was 81.1% in the assay on SK-MEL-5 melanoma; -26.3% (active) with UACC-62 melanoma; 5.08% (active) in the assay with LOX IMVI melanoma; -68.4% (active) in the assay with SK-MEL-28 melanoma; 95.5% in the assay on SK-MEL-2 melanoma; 63.4% in the assay on EKVX NSCLC. Moreover, the growth in the assay on SN12C renal was 60.3%; in the assay with UO-31 renal it was 70.6%; with TK-10 renal it was 79.1%; in the assay with ACHN renal, 69.2%; in the assay on A498 renal, 44.7%; in the assay on CCRF-CEM leukemia, 63.3%. In the assay with MOLT-4 leukemia, the growth was 48.1%.

Consider `Nc1nc(Nc2cccnc2)sc1C(=O)c1ccccc1F`, for which the growth in the assay with HCT-15 colon was 27.7%; in the assay on HT29 colon, 35.9%; with SNB-75 CNS, 30.3%; in the assay with SNB-19 CNS it was 43.1%; in the assay with U251 CNS, 42%; in the assay with PC-3 prostate it was 43.2%. The growth was 30.1% in the assay with SK-MEL-5 melanoma; 42.4% in the assay with UACC-62 melanoma; 29.8% with LOX IMVI melanoma; 65.9% with SK-MEL-28 melanoma; 48.5% in the assay with SK-MEL-2 melanoma; 50.7% in the assay on EKVX NSCLC. Moreover, the growth was 36.8% in the assay with SN12C renal; 9.16% (active) with UO-31 renal; 54.6% with TK-10 renal; 9.23% (active) with ACHN renal; 26.4% with A498 renal; 4.65% (active) with CCRF-CEM leukemia. In addition, the growth with MOLT-4 leukemia was 26.8%.

As to `O=C([C@H]1C[C@H]1c1ccc(S(F)(F)(F)(F)F)cc1)N1CCN(c2cc(Cl)ccc2C(F)(F)F)CC1`, the growth was 88.1% with HCT-15 colon; 67.5% in the assay on HT29 colon; 101% in the assay on SNB-75 CNS; 97.1% in the assay on SNB-19 CNS; 94.2% in the assay on U251 CNS; 74.2% with PC-3 prostate. Further, the growth with SK-MEL-5 melanoma was 89.9%; in the assay with UACC-62 melanoma, 67.4%; in the assay with LOX IMVI melanoma, 102%; with SK-MEL-28 melanoma it was 97.1%; in the assay with SK-MEL-2 melanoma, 91.7%; in the assay on EKVX NSCLC, 91.9%. The growth in the assay on SN12C renal was 101%; with UO-31 renal, 67.8%; with TK-10 renal, 93.6%; with ACHN renal, 93.4%; in the assay with A498 renal, 94.4%; with CCRF-CEM leukemia, 96.4%. Moreover, the growth in the assay on MOLT-4 leukemia was 76.9%.

In the case of `CCOc1nc(-c2ccccc2)cc2c(O)c(C(=O)N/N=C/c3ccc(N(C)C)cc3)[nH]c(=O)c12`, the growth is 117% in the assay with HCT-15 colon; 145% with HT29 colon; 124% with SNB-75 CNS; 133% in the assay on SNB-19 CNS; 94.7% in the assay with U251 CNS; 88.9% in the assay with PC-3 prostate. In addition, the growth with SK-MEL-5 melanoma was 105%; with UACC-62 melanoma, 98.2%; in the assay on LOX IMVI melanoma it was 97.8%; in the assay with SK-MEL-28 melanoma it was 98.5%; in the assay on SK-MEL-2 melanoma it was 78.8%; with EKVX NSCLC, 97.5%. Further, the growth in the assay with SN12C renal is 103%; in the assay with UO-31 renal it was 88.2%; in the assay with TK-10 renal, 126%; with CAKI-1 renal, 108%; with A498 renal, 97.3%; in the assay on CCRF-CEM leukemia, 98.1%. Moreover, in the assay on MOLT-4 leukemia, the growth is 95.1%.
